Measured values: publication PMC4336329 (PLoS ONE, 2015)
In all, about 310,000 compounds went through this assay and about 14,000 (4.5%) showed an effect of 50% or more. Effects have a minus sign here. The entries come from a sample that favours strong results as a whole.

molecular target: human ether-à-go-go-related gene (hERG) potassium channel (human, UniProt Q12809); assay: primary screen, population patch clamp on CHO cells stably expressing hERG; higher = less effect of the substance
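Further: peak tail current of the secondary pulse compared with the same well before compound.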

human ether-à-go-go-related gene (hERG) potassium channel, sequence (Q12809 whole entry, looked up): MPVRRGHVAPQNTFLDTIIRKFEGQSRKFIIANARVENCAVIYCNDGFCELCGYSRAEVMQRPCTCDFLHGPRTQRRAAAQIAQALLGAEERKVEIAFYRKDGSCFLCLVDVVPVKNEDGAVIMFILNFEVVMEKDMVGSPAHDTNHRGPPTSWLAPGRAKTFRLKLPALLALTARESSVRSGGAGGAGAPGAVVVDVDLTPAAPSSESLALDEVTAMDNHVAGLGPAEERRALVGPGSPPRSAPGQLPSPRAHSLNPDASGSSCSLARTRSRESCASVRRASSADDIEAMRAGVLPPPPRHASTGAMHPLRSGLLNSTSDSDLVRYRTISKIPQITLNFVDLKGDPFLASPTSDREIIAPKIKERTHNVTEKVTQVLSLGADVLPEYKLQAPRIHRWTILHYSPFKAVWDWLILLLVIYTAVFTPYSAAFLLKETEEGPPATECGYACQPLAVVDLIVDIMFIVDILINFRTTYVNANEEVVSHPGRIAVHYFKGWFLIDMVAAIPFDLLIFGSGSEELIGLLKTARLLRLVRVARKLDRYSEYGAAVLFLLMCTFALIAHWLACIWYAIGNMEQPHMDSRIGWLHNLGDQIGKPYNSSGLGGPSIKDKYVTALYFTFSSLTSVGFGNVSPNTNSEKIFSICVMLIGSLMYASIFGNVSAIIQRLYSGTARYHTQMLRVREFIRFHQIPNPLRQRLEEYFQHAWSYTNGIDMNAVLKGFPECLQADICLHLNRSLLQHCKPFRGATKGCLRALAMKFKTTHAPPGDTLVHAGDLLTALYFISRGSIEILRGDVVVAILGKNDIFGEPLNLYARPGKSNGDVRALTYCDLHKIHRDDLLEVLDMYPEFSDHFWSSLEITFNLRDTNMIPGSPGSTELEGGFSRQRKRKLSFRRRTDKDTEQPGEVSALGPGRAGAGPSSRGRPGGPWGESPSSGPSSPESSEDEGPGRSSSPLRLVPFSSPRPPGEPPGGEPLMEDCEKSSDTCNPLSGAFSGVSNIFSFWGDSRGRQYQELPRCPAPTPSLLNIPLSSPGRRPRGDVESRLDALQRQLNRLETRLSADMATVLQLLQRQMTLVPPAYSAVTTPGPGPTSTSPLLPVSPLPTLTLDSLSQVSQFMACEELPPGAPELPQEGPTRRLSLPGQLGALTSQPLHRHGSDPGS

Row | Compound | hERG current change (%, negative = inhibition) at 10uM [%]
1 | CCCc1ccc2oc(C(=O)N3CCC(COC)C3)c(C)c2c1 (centres unmarked) | -38.4
2 | COCC(=O)OC/C(O)=C(\C#N)c1nc2ccccc2[nH]1 | 11
3 | CC(C)Cc1nnc(NC(=O)CN2C(=O)NC3(CCCC3)C2=O)s1 | -9.22
4 | Cc1oc(CC(C)C)cc1C(=O)Nc1cccc2ccccc12 | -58.8
5 | CCC(C)NC(=O)c1ccc(CSCc2ccc(Cl)cc2)o1 (centres unmarked) | -38.9
6 | CC1CCN(CCOCCOc2ccccc2-c2ccccc2)CC1 | -57.2
7 | OCC1(Cc2ccc(F)cc2)CCCN(CCCC(F)(F)F)C1 (centres unmarked) | -22.3
8 | COCCNC(=O)CN1CCN(S(=O)(=O)c2ccc3c(c2)CCCC3)CC1 | -7.28
9 | Cc1c(NC(=O)COC(=O)C2CC3C=CC2C3)c(=O)n(-c2ccccc2)n1C (centres unmarked) | 13.2
10 | O=C(CN1CCOCC1)Nc1ccc(Br)cc1C(=O)c1ccccc1 | -32.4
11 | Cc1csc(CNC(=O)c2ccc(OC3CCN(CCc4ccccc4)CC3)cc2)n1 | -55.3
12 | O=C(Nc1cc(C(F)(F)F)ccc1N1CCOCC1)c1ccco1 | 6.93
13 | Cc1ccc(OCc2nc(C#N)c(N3CCCCC3)o2)cc1 | -4.24
14 | O=C(CSc1nnc(COc2cccc3cccnc23)o1)N1CCN(C(=O)c2ccco2)CC1 | 0.452
15 | O=c1oc2ccccc2c2c1ncn2C1CCCCC1 | -51.7
16 | Cc1cccc(NC(=O)COc2cccc3c2CCN(Cc2ccccc2)C3=O)c1C | -5.8
17 | C=CCc1cc(Cl)ccc1OCCn1ccnc1.O=C(O)C(=O)O | -10.1
18 | CC(=O)N1c2ccc(S(=O)(=O)N3CCCC3C(=O)NCc3ccccc3Cl)cc2CC1C (centres unmarked) | -40
19 | CCOC(=O)N1CCN(CC(=O)Nc2ccc(F)cc2)CC1 | -82
20 | O=C(ONC1=NCCCCC1)c1cccc([N+](=O)[O-])c1 | 0.994
21 | COc1cccc(N2CCN(c3ccc4nnc(CCC(=O)N5CCN(C)CC5)n4n3)CC2)c1 | -1.62

Row | Compound | hERG current change (%, negative = inhibition) at 10uM [%]
22 | CCN(CC(=O)Nc1ccc(NC(C)=O)cc1)C(=O)/C=C/c1cn(-c2ccccc2)nc1-c1ccc(F)cc1 | 5.58
23 | CN(C)c1ccc(CNc2ccc3c(c2)ncn3C(C)(C)C)cc1 | -27.2
24 | CCOc1ccccc1C1CC(=O)Nc2cc(OC)c(OC)c(OC)c21 (centres unmarked) | 19.6
25 | COc1ccccc1N1CCN(S(=O)(=O)c2ccc3c(c2)oc(=O)n3C)CC1 | 26
26 | CN(C)S(=O)(=O)c1ccc(NC(=S)NC(=O)C2CCC2)cc1 | 10.3
27 | N#Cc1ccsc1NC(=O)CN1CCN(c2ccccc2)CC1 | 1.63
28 | COc1ccc(/C=N\N2CCN(Cc3ccccc3Cl)CC2)cc1.Cl | -62.4
29 | Cc1nn(CCOc2ccccc2)c(=O)n1-c1ccc(Cl)cc1 | -3.66
30 | CCOc1ccc(C(=O)Nc2ccc(N3CCN(C(C)=O)CC3)cc2)cc1[N+](=O)[O-] | -45.5
31 | COCC(=O)N1CCC(n2nnc3cc(C(F)(F)F)ccc32)CC1 | -22
32 | CCN(CC)CCCn1c2c(c(SCC(=O)Nc3nc4ccccc4s3)nc1=O)CCC2 | -71.2
33 | O=C(CCC1CCN(C(=O)c2ccco2)CC1)NCc1ccc(F)cc1 | -72.6
34 | O=C(/C=C/c1ccco1)NCCCN1CCN(CCCNC(=O)/C=C/c2ccco2)CC1 | -43.5
35 | Fc1ccc(NCc2nnc(SCc3nnc(-c4ccccc4)o3)n2CC2CCCO2)cc1 (centres unmarked) | -53.1
36 | CCOC(=O)c1c(NC(=O)c2nn(CC)cc2Br)sc2c1CCCCC2 | 8.6
37 | CCCN1Cc2cccc(C(=O)NCc3ccccc3)c2C1=O | -34.9
38 | COc1ccc2c(c1)C(c1ccc(N3CCOCC3)cc1)=NNC(c1cccnc1)=N2 | -5.34
39 | O=C(Nc1cccc(C(F)(F)F)c1)C1CCCN(c2ncccn2)C1 (centres unmarked) | -53.4
40 | NNC(=O)CN1C(=O)CN=C(c2ccccc2)c2cc(Br)ccc21 | -5.51
41 | Cc1ccc(N2CC(NC(=O)C(=O)c3c(C)[nH]c4ccccc34)CC2=O)cc1C (centres unmarked) | -10.1
